{"source": "PubChem BioAssay (NCI)", "note": "Compounds without any hit were thinned out: in the full panel of roughly 83,000, 20% have a hit.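 Growth was measured after 48 h exposure to one concentration of compound in 96-well plates. Values under 10 count as active.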 Values without a mark were called inactive. The source made the active and inactive calls.", "data": [{"tested_on": "HL-60(TB) leukemia", "assay": "NCI-60 one-dose screen, 48 h (100 = growth as untreated, 0 = no growth, -100 = all killed)", "details": "10 µM unless noted", "method": "Growth inhibition of the HL-60(TB) human tumor cell line is measured as a screen for anti-cancer activity. Cells are grown in 96 well plates and exposed to the test compound for 48 hours. Compounds are tested at a single concentration, which is 10^-5 M for most compounds. The reported endpoint is percent growth (GI% or GIPRCNT), where numbers from 0 - 100% represent growth inhibition, and numbers from -100% - 0 represent cell death. For example, a value of 40 represents 60% growth inhibition. A value of 0 means no net growth occurred over the course of the experiment. A value of -40 indicates 40% of cells at the beginning of the experiment died by the end of the experiment. A value of -100 means all cells are dead at the end of the experiment.\nNCI-60 Human Tumor Cell Lines Screen was performed using the standard one-dose NCI protocol, which is described in more detail at https://dtp.cancer.gov/discovery_development/nci-60/default.htm.\nCompounds with GIPRCNT values below 10 were considered active. Activity score was based on GIPRCNT using the following formula: […]\nScore is 0 for GIPRCNT values of 100 or above, 50 for GIPRCNT values of 0, and 100 for GIPRCNT values of -100.", "values": [{"smiles": "C#CCOc1ccc(/C=N/Nc2nc(-c3cc4cc(Br)ccc4oc3=O)cs2)cc1OC", "growth": "71.1%"}, {"smiles": "COc1cccc(-c2c(C#N)c(-c3ccc(Cl)cc3)nc3n[nH]c(-c4ccc(Cl)cc4)c23)c1", "growth": "7.69% (active)"}, {"smiles": "COc1cc(C2CC(c3ccc(S(=O)(=O)NCCNc4nc(N(C)C)nc(N5CCOCC5)n4)cc3)=Nc3c(N)nc(N)nc3N2)cc(OC)c1OC", "note": "(stereo not given)", "growth": "93.6%"}, {"smiles": "Cn1cc(-c2nc(N)nnc2-c2c[nH]c3ccc(F)cc23)c2cc(Br)cnc21", "growth": "-34% (active)"}, {"smiles": "COc1cccc(/C=C/c2nc3ccccc3c(=O)n2CC(=O)Nc2ccccc2)c1", "growth": "97.7%"}, {"smiles": "C=CC(=O)N1CCN(c2ccc3nc4c(nc3c2C(F)(F)F)C(=O)c2ncccc2C4=O)CC1", "growth": "-24.7% (active)"}, {"smiles": "COc1ccc(C2c3sc4ccc(C)cc4c3Oc3nc(N)nc(N)c32)cc1", "note": "(stereo not given)", "growth": "84.8%"}, {"smiles": "N#Cc1c(-c2ccc(F)cc2)nc(SCc2ccc(F)cc2)nc1N1CCOCC1", "growth": "85%"}, {"smiles": "O=C(CSc1nnc(-c2ccc(-c3nc4ccc(Cl)cc4[nH]3)cc2)o1)Nc1ccc(Cl)cc1", "growth": "4.27% (active)"}, {"smiles": "Cc1ccc2c(c1)nc(-c1ccccc1)n2CC(=O)N=Nc1c(O)[nH]c2ccc(Cl)cc12", "growth": "46.2%"}, {"smiles": "CC(C)C[C@H](NC(=O)CNC(=O)C[C@H]1O[C@@H]2OC3(C)CC[C@H]4[C@H](C)CC[C@@H]([C@H]1C)[C@@]24OO3)B(O)O", "growth": "0.92% (active)"}, {"smiles": "Cc1ccc2nc(COc3ccc(C(=O)NNC(=O)Nc4ccc(Cl)c(C(F)(F)F)c4)cc3)[nH]c2c1", "growth": "86.1%"}, {"smiles": "COc1ccc(C(=O)Nc2sc3c(c2C#N)CCC(=O)C3)cc1C(F)(F)F", "growth": "-12% (active)"}, {"smiles": "CN(C)c1nc(NCCNS(=O)(=O)c2ccc(C3=Nc4c(N)nc(N)nc4NC(c4ccc(C(F)(F)F)cc4)C3)cc2)nc(N2CCOCC2)n1", "note": "(stereo not given)", "growth": "6.05% (active)"}, {"smiles": "O=C(/C=C/c1ccc(-c2ccccc2)cc1)c1nc2ccccc2n1Cc1ccc(F)cc1", "growth": "21.1%"}, {"smiles": "COc1ccc2[nH]cc(-c3nc(N)nnc3-c3cn(C)c4ncc(Br)cc34)c2c1", "growth": "-44.9% (active)"}, {"smiles": "CN(C)c1nc(NCCNS(=O)(=O)c2ccc(C(=O)/C=C/c3ccc(F)cc3)cc2)nc(N2CCOCC2)n1", "growth": "-20.3% (active)"}, {"smiles": "CC(C)C1=C[C@@]23CC[C@@H]4[C@](C)(CCC[C@]4(C)C(=O)NCc4ccccc4)[C@H]2C[C@@H]1[C@H]1C(=O)OC(=O)[C@H]13", "growth": "3.62% (active)"}, {"smiles": "COc1ccc(/C=C/C(=O)c2nc3ccccc3n2Cc2ccc(Br)cc2)cc1", "growth": "41.2%"}, {"smiles": "COc1cc(-c2nc3cc(Cl)c(Cl)cc3[nH]2)ccc1OCc1nnc(-c2ccc(Br)cc2)o1", "growth": "-62% (active)"}, {"smiles": "Cc1ccc(-c2cc(-c3ccccc3)[nH]c(=O)c2C#N)cc1", "growth": "86.9%"}, {"smiles": "O=C1S/C(=C\\c2ccc([N+](=O)[O-])cc2)C(=O)N1CCN1CCCCC1", "growth": "98.6%"}, {"smiles": "CCS(=O)(=O)N1CCCC(C(=O)Nc2nc3ccc(NC(=O)c4ccc(F)c(OC)c4F)cc3s2)C1", "note": "(stereo not given)", "growth": "53.9%"}, {"smiles": "COc1ccc([C@H]2C(C(=O)c3ccc(Cl)cc3)C3(N[C@@H]2c2ccccc2)C(=O)Nc2ccc(Br)cc23)cc1", "note": "(stereo not given in full)", "growth": "15.3%"}, {"smiles": "COc1cc(/C=N/NC(=O)c2ccc(OCc3nc4ccc(C)cc4[nH]3)cc2)cc(OC)c1OC", "growth": "33.5%"}, {"smiles": "COc1ccc(/C=C2\\C(=O)Nc3ccc(Cl)cc32)cc1OCc1ccccn1", "growth": "64.7%"}, {"smiles": "COc1cc2c(c(OC)c1OC)C(=O)CC(c1cccc(NC(=O)c3cc(N)ccc3Cl)c1)O2", "note": "(stereo not given)", "growth": "52.2%"}, {"smiles": "N#Cc1c(-c2ccc(Cl)cc2)nc2n[nH]c(-c3ccc(Cl)cc3)c2c1-c1ccc(C(F)(F)F)cc1", "growth": "1.12% (active)"}, {"smiles": "O=c1[nH]c2ccccc2cc1CSc1nccc(-c2ccc3ccccc3c2)n1", "growth": "50.7%"}, {"smiles": "O=c1[nH]c2ccccc2cc1CSc1ccc(Nc2nccc(-c3ccc(C(F)(F)F)cc3)n2)cc1", "growth": "69.5%"}, {"smiles": "COc1cc(-c2nc3ccc(C)cc3[nH]2)ccc1OCc1nnc(-c2ccc(Br)cc2)o1", "growth": "-34.8% (active)"}, {"smiles": "COc1cc2c(cc1OC)/C(=C\\c1sc(Nc3ccc(O)cc3)nc1O)C(C(=O)O)=N2", "growth": "-17.5% (active)"}, {"smiles": "COc1ccc(/C=N/N=C(\\C)c2ccc3c(c2)Nc2ccccc2S3)cc1O", "growth": "34.2%"}, {"smiles": "CNCc1cccc2c1OCCCCCC[C@@](C)(O)CC1(CC1)S(=O)(=O)c1ccc(cc1)-c1cnc(N)c(n1)C(=O)N2", "growth": "-61.1% (active)"}, {"smiles": "O=C(Nc1ccc(Cl)c(C(F)(F)F)c1)N1CCN(c2cc(-c3cn(-c4ccccc4)nc3-c3cccc(O)c3)ccn2)CC1", "growth": "-34.3% (active)"}, {"smiles": "CN(C)c1ccc(/C=C/c2nc3ccccc3c(=O)n2CC(=O)Nc2ccc(Cl)cc2)cc1", "growth": "95%"}, {"smiles": "O=c1[nH]c2ccccc2cc1CSc1ccc(Nc2nccc(-c3ccc4ccccc4c3)n2)cc1", "growth": "92.5%"}, {"smiles": "O=C(CSc1nc2ccccc2c(=O)n1-c1ccc(Cl)cc1)Nc1ccc(-c2nc3ccccc3[nH]2)cc1", "growth": "44.4%"}, {"smiles": "C#CCOc1cc(N(CC)CC)ccc1C(C(=O)NC(C)(C)C)N(C(=O)C1CCc2cc(F)ccc2O1)c1ccc(Br)cc1", "note": "(stereo not given)", "growth": "44.7%"}, {"smiles": "CC1(C)CC[C@]2(C(=O)Nc3ccc(F)cc3)CC[C@]3(C)C(=CCC4[C@@]5(C)C[C@@H](O)[C@H](O)[C@@](C)(CO)C5CC[C@]43C)C2C1", "note": "(stereo not given in full)", "growth": "-11.7% (active)"}]}]}
